Data published in PubChem BioAssay AID1159580 (chemical genetic matrix, 2015).
Where “and” joins values, the source holds several entries; their conditions need not be identical. Equal entries are not always repeated. The campaign covered roughly 5,500 compounds. About 2,000 (36%) were called active. Roughly 18% stayed inconclusive and do not appear here. Cut-off read from the data, not from the text of the source: active = normalized growth mostly below about 0.91 (no sharp cut-off); inconclusive = no clear call, values can overlap the other calls; inactive = mostly above about 0.92. The list shows a part of the results.

Experiment: chemical genetic growth profiling, strain panel (AID 1159580);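 note: tested at 20 µM; growth read once vehicle control cultures reached saturation at 30 °C; 1 = growth at the plate median or of vehicle wells; lower values mean less growth of the strain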
Conditions: growth OD

Measured: normalized growth

CC1=C(/C=C/C(C)=C/C=C/C(C)=C/C(=O)O)C(C)(C)CCC1
active: S. cerevisiae deletion strains, locus YLR262C, strain YPT6 (second series), active compounds read low 0.827 | S. cerevisiae deletion strains, locus YOR083W, strain WHI5, active compounds read low 0.883
inactive: S. cerevisiae deletion strains, locus YJR075W, strain HOC1, active compounds read low 1.01 | S. cerevisiae deletion strains, locus YKL009W, strain mrt4, active compounds read low 0.992 | S. cerevisiae deletion strains, locus YKL068W, active compounds read low 1.02 | S. cerevisiae deletion strains, locus YKL085W, strain MDH1 (second series), active compounds read low 1.02 | S. cerevisiae deletion strains, locus YKL085W, strain MDH1, active compounds read low 1.02 | S. cerevisiae deletion strains, locus YKL160W, strain elf1, active compounds read low 0.93 | S. cerevisiae deletion strains, locus YKL190W, strain CNB1, active compounds read low 1.01 | S. cerevisiae deletion strains, locus YKR001C, strain vps1, active compounds read low 1.02 | S. cerevisiae deletion strains, locus YKR026C, strain gcn3, active compounds read low 1.01 | S. cerevisiae deletion strains, locus YKR091W, strain srl3, active compounds read low 1.01 | S. cerevisiae deletion strains, locus YLL001W, strain dnm1, active compounds read low 0.963 | S. cerevisiae deletion strains, locus YLL026W, active compounds read low 0.996 | S. cerevisiae deletion strains, locus YLL041C, strain sdh2, active compounds read low 1.02 | S. cerevisiae deletion strains, locus YLR027C, strain aat2, active compounds read low 0.966 | S. cerevisiae deletion strains, locus YLR039C, strain RIC1, active compounds read low 0.945 | S. cerevisiae deletion strains, locus YLR058C, strain SHM2, active compounds read low 1.01 | S. cerevisiae deletion strains, locus YLR102C, strain apc9, active compounds read low 1.04 | S. cerevisiae deletion strains, locus YLR113W, strain HOG1, active compounds read low 0.978 | S. cerevisiae deletion strains, locus YLR221C, strain rsa3, active compounds read low 0.982 | S. cerevisiae deletion strains, locus YLR258W, strain gsy2, active compounds read low 0.972 | S. cerevisiae deletion strains, locus YLR262C, strain YPT6, active compounds read low 0.93 | S. cerevisiae deletion strains, locus YLR268W, strain sec22, active compounds read low 1 | S. cerevisiae deletion strains, locus YLR320W, strain mms22, active compounds read low 0.935 | S. cerevisiae deletion strains, locus YLR330W, strain CHS5, active compounds read low 1.01 | S. cerevisiae deletion strains, locus YLR342W, strain FKS1 (second series), active compounds read low 1.02 | S. cerevisiae deletion strains, locus YLR342W, strain FKS1, active compounds read low 0.922 | S. cerevisiae deletion strains, locus YLR357W, strain rsc2, active compounds read low 0.94 | S. cerevisiae deletion strains, locus YLR370C, strain arc18, active compounds read low 0.989 | S. cerevisiae deletion strains, locus YLR371W, strain rom2, active compounds read low 1.03 | S. cerevisiae deletion strains, locus YLR384C, strain iki3, active compounds read low 0.995 | S. cerevisiae deletion strains, locus YLR418C, strain cdc73, active compounds read low 1.05 | S. cerevisiae deletion strains, locus YML016C, strain PPZ1, active compounds read low 1.01 | S. cerevisiae deletion strains, locus YML032C, strain rad52, active compounds read low 1.03 | S. cerevisiae deletion strains, locus YML120C, strain ndi1, active compounds read low 1.01 | S. cerevisiae deletion strains, locus YML124C, strain tub3, active compounds read low 1.03 | S. cerevisiae deletion strains, locus YMR058W, strain fet3, active compounds read low 0.948 | S. cerevisiae deletion strains, locus YMR078C, strain ctf18, active compounds read low 1.04 | S. cerevisiae deletion strains, locus YMR125W, strain sto1, active compounds read low 1 | S. cerevisiae deletion strains, locus YMR129W, active compounds read low 1 | S. cerevisiae deletion strains, locus YMR205C, strain PFK2, active compounds read low 0.965 | S. cerevisiae deletion strains, locus YMR223W, strain ubp8, active compounds read low 1.02 | S. cerevisiae deletion strains, locus YMR231W, strain pep5, active compounds read low 1.01 | S. cerevisiae deletion strains, locus YMR263W, strain SAP30, active compounds read low 1 and 0.999 | S. cerevisiae deletion strains, locus YMR307W, strain GAS1, active compounds read low 1.02 | S. cerevisiae deletion strains, locus YNL067W, strain RPL9B, active compounds read low 1 | S. cerevisiae deletion strains, locus YNL071W, strain lat1, active compounds read low 0.957 | S. cerevisiae deletion strains, locus YNL128W, strain TEP1, active compounds read low 1.02 | S. cerevisiae deletion strains, locus YNL153C, strain GIM3, active compounds read low 1.01 | S. cerevisiae deletion strains, locus YNL175C, strain NOP13, active compounds read low 1.05 | S. cerevisiae deletion strains, locus YNL183C, strain NPR1, active compounds read low 0.905 | S. cerevisiae deletion strains, locus YNL197C, strain WHI3, active compounds read low 1.04 | S. cerevisiae deletion strains, locus YNL209W, strain ssb2, active compounds read low 0.973 | S. cerevisiae deletion strains, locus YNL224C, strain SQS1, active compounds read low 1.03 | S. cerevisiae deletion strains, locus YNL233W, strain BNI4, active compounds read low 1.01 | S. cerevisiae deletion strains, locus YNL248C, strain rpa49, active compounds read low 0.955 | S. cerevisiae deletion strains, locus YNL250W, strain rad50, active compounds read low 1.03 | S. cerevisiae deletion strains, locus YNL271C, strain bni1, active compounds read low 1.03 | S. cerevisiae deletion strains, locus YNL298W, strain CLA4, active compounds read low 1.03 | S. cerevisiae deletion strains, locus YNL307C, strain MCK1, active compounds read low 1.01 | S. cerevisiae deletion strains, locus YNL322C, strain KRE1 (second series), active compounds read low 0.989 | S. cerevisiae deletion strains, locus YNL322C, strain KRE1, active compounds read low 1.01 and 1 | S. cerevisiae deletion strains, locus YNR049C, strain mso1, active compounds read low 1.01 | S. cerevisiae deletion strains, locus YNR052C, strain pop2, active compounds read low 1.04 | S. cerevisiae deletion strains, locus YOL006C, strain TOP1, active compounds read low 1.04 | S. cerevisiae deletion strains, locus YOL012C, strain htz1 1.82 | S. cerevisiae deletion strains, locus YOL147C, strain pex11, active compounds read low 1.03 | S. cerevisiae deletion strains, locus YOR001W, strain rrp6, active compounds read low 0.978 | S. cerevisiae deletion strains, locus YOR061W, strain CKA2, active compounds read low 1.01 | S. cerevisiae deletion strains, locus YOR069W, strain VPS5, active compounds read low 1.01 | S. cerevisiae deletion strains, locus YOR070C, strain gyp1, active compounds read low 0.975 | S. cerevisiae deletion strains, locus YOR080W, strain dia2, active compounds read low 0.999 | S. cerevisiae deletion strains, locus YOR083W, strain WHI5 (second series), active compounds read low 1.02 | S. cerevisiae deletion strains, locus YOR106W, strain vam3, active compounds read low 0.935 | S. cerevisiae deletion strains, locus YOR136W, strain idh2, active compounds read low 1.04 | S. cerevisiae deletion strains, locus YOR144C, strain elg1, active compounds read low 1.04 | S. cerevisiae deletion strains, locus YOR184W, strain ser1, active compounds read low 1.03 | S. cerevisiae deletion strains, locus YOR231W, strain MKK1, active compounds read low 0.992 | S. cerevisiae deletion strains, locus YOR265W, strain rbl2, active compounds read low 1.01 | S. cerevisiae deletion strains, locus YOR270C, strain vph1, active compounds read low 0.926 | S. cerevisiae deletion strains, locus YOR290C, strain snf2, active compounds read low 0.952 | S. cerevisiae deletion strains, locus YOR316C, strain cot1, active compounds read low 1.02 | S. cerevisiae deletion strains, locus YPL051W, strain arl3, active compounds read low 0.932 | S. cerevisiae deletion strains, locus YPL055C, strain LGE1, active compounds read low 1.01 and 0.999 | S. cerevisiae deletion strains, locus YPL078C, strain atp4, active compounds read low 0.943 | S. cerevisiae deletion strains, locus YPL106C, strain sse1, active compounds read low 0.987 | S. cerevisiae deletion strains, locus YPL240C, strain hsp82, active compounds read low 0.992 | S. cerevisiae deletion strains, locus YPL241C, strain CIN2, active compounds read low 1.01 | S. cerevisiae deletion strains, locus YPL256C, strain CLN2, active compounds read low 1.04 | S. cerevisiae deletion strains, locus YPR119W, strain clb2, active compounds read low 1.03 | S. cerevisiae deletion strains, locus YPR141C, strain kar3, active compounds read low 1.05 | S. cerevisiae deletion strains, locus YPR163C, strain tif3, active compounds read low 1.04 | S. cerevisiae deletion strains, locus YPR167C, strain met16, active compounds read low 1.03 | S. cerevisiae deletion strains, strain wtn01, active compounds read low 1.04 | S. cerevisiae strains, strain wild type, active compounds read low 1
